Assay results taken from article PMC5540273 (PLoS ONE, 2017).

tested on: DAPK3; details: concentration: 1 μM, replicates: in singlicate; n = 1
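Further: KINOMEscan kinase panel screen.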

First: O=C(NC1CCN(c2ccnc(Nc3ccc(F)cc3)n2)C1)c1cc2ccccc2s1 (stereo not shown) [GSK1379716]
Second: O=C(Nc1ccccc1F)NC1CCN(c2ccnc(Nc3ccc(F)cc3)n2)CC1 [GSK1379800]
The “%Inh” value of the first is lower: 5% for the first, 20% for the second.

First: COc1cc2c(cc1OCCN1CCNCC1)ncc1c3ccc(C#N)cc3[nH]c21
Second: COc1cc(Nc2ncc3c(C)nc(-c4cc5ccccc5[nH]4)n3n2)cc(OC)c1OC [GW869516]
The “%Inh” value of the first is lower: 4% for the first, 11% for the second.

First: COc1cc(Nc2nccc(N3CCC(NC(=O)Nc4cccc(C(C)=O)c4)C3)n2)cc(OC)c1OC (stereo not shown) [GSK1379753]
Second: COc1ccc(Nc2nccc(N3CCC(NC(=O)Nc4cccc(OC)c4)C3)n2)cc1 (stereo not shown) [GSK1379742]
The “%Inh” value of the first is higher: 13% for the first, 0% for the second.

O=C(Nc1cccc(-c2nn3ccccc3c2-c2ccnc(Nc3cccc(C(F)(F)F)c3)n2)c1)c1c(F)cccc1F [GSK292658] and O=C(Nc1cccc(-c2nn3ccccc3c2-c2ccnc(Nc3cccc(F)c3)n2)c1)c1c(F)ccc(F)c1Cl [GSK357952] are the same in “%Inh” value: 0% for the first, 0% for the second.

Going from CN(c1ccc(NC(=O)Nc2cc(C(F)(F)F)ccc2F)cc1)c1ccnc(Nc2ccc(S(N)(=O)=O)cc2)n1 [GW809893] to Cc1ccc(S(=O)(=O)Nc2ccc(Nc3nccc(Nc4cccc5[nH]ncc45)n3)cc2)cc1 [GSK581271], the “%Inh” value rises from 0% to 5%.

Cc1cccc(NC(=O)Nc2ccc(Oc3ncnc4ccn(C)c34)cc2)c1 and COc1ccc(Nc2nccc(NCCNC(=O)c3cc4ccccc4s3)n2)cc1 [GSK1379896] are the same in “%Inh” value: 0% for the first, 0% for the second.

Compared with Cl.c1ccc(-c2ccc3c(Nc4ccc5[nH]ccc5c4)ccnc3c2)nc1 [GW440138], c1ccc(-c2n[nH]cc2Nc2ccnc3ccccc23)nc1 [GW694077] is higher in “%Inh” value: 23% for the first, 66% for the second.

Compared with CN1CCN(CCCNc2nccc(-c3c(-c4ccc(F)cc4)nn4cc(C(F)(F)F)ccc34)n2)CC1 [GW621581], CSc1cccc2c(-c3ccncn3)c(-c3ccc(F)cc3)nn12 [GW514786] is lower in “%Inh” value: 100% for the first, 0% for the second.

Compared with C[C@@H](Oc1cc(-n2cnc3cc(-c4ccnc(NCCS(C)(=O)=O)c4)ccc32)sc1C(N)=O)c1ccccc1Cl [GSK907232], CN1CCN(Cc2cccc(-c3ccc4c(Nc5ccc(Oc6ccccc6)cc5)ccnc4c3)c2)CC1 [GW578342] is higher in “%Inh” value: 17% for the first, 25% for the second.

Going from Cc1cccc(Nc2nc(N[C@H]3CCNC3)ncc2C(N)=O)c1.Cl [GSK2197149] to CC(=O)Nc1nc2cnc(Nc3cc(NC(=O)c4cccc(C5(C#N)CC5)c4Cl)ccc3C)nc2s1, the “%Inh” value falls from 22% to 0%.

Compared with CCc1ccc(-c2ccc3c(c2)-c2c(cnn2C)S(=O)(=O)N3C)cc1, COc1ccc(-c2coc3ccc(-c4nnc(SCc5ccc(OC)c(C(F)(F)F)c5)o4)cc23)cc1 is lower in “%Inh” value: 5% for the first, 0% for the second.

First: O=C(Nc1n[nH]c2cc(-c3ccoc3)ccc12)C1CC1 [SB-738481]
Second: O=C(Nc1n[nH]c2nc(-c3ccc(O)cc3)ccc12)C1CC1 [SB-710363]
The “%Inh” value of the first is lower: 0% for the first, 32% for the second.

Going from Nc1ncnc2c1nc(-c1ccccc1)n2-c1ccccc1 [SKF-97293] to Nc1n[nH]c2cnc(-c3ccccc3)cc12 [SB-642124], the “%Inh” value rises from 17% to 27%.

First: COc1ccc(CNC(=O)NC2CCN(c3ccnc(Nc4ccc(F)cc4)n3)CC2)cc1 [GSK1379788]
Second: O=C(Nc1cccc(-c2nn3ncccc3c2-c2ccnc(Nc3ccccc3)n2)c1)c1c(F)cccc1F [GSK198271]
The “%Inh” value of the first is lower: 0% for the first, 1% for the second.

First: Cc1occc1-c1ncc(OC[C@@H](N)Cc2c[nH]c3ccccc23)cc1-c1ccc2[nH]nc(C)c2c1.O=C(O)C(F)(F)F [GSK682037]
Second: Cn1cc(-c2[nH]c3cc(NC(=O)[C@H](N)C4CCCCC4)cc4c3c2C=NNC4=O)cn1
The “%Inh” value of the first is lower: 2% for the first, 99.7% for the second.

tested on: T1, DCAMKL1; details: concentration: 1 μM, replicates: in singlicate; n = 1
T1 construct: gene DCLK1

Compared with CN(C)S(=O)(=O)c1cc(-c2ccc3nccc(-c4cccc(S(N)(=O)=O)c4)c3c2)cnc1N [GSK1669921], C[C@@H](Oc1cc(-n2cnc3cc(-c4ccnc(NCCS(C)(=O)=O)c4)ccc32)sc1C(N)=O)c1ccccc1Cl [GSK907232] is lower in “%Inh” value: 28% for the first, 26% for the second.

First: CCS(=O)(=O)c1ccc(OC)c(Nc2nccc(-c3c(-c4cccc(NC(=O)c5c(F)cccc5F)c4)nn4ncccc34)n2)c1 [GSK326180]
Second: O=C(Nc1cccc(-c2nn3ncccc3c2-c2ccnc(Nc3ccccc3)n2)c1)c1c(F)cccc1F [GSK198271]
The “%Inh” value of the first is lower: 3% for the first, 18% for the second.

First: COc1cc(Nc2nccc(N3CCC(NC(=O)c4cc5ccccc5s4)C3)n2)cc(OC)c1OC (stereo not shown) [GSK1379760]
Second: COc1cc(Nc2nccc(N3CCC(NC(=O)Nc4cccc(C(C)=O)c4)C3)n2)cc(OC)c1OC (stereo not shown) [GSK1379753]
The “%Inh” value of the first is lower: 13% for the first, 20% for the second.

Going from Cc1ccc(F)c(C(=O)Nc2cccc(-c3nn4ccccc4c3-c3ccnc(Nc4cccc(F)c4)n3)c2)c1F [GSK361061] to O=C(Nc1cccc(-c2nn3ccccc3c2-c2ccnc(Nc3cccc(F)c3)n2)c1)c1c(F)ccc(F)c1Cl [GSK357952], the “%Inh” value rises from 0% to 3%.

Going from Clc1ccc(-c2nn3ncccc3c2-c2ccnc(Nc3ccc4c(c3)OCCO4)n2)cc1 [GW829116] to CCCCc1nn2ncccc2c1-c1ccnc(Nc2ccc(N3CCN(C)CC3)cc2)n1 [GW684941], the “%Inh” value rises from 7% to 17%.

Compared with CCn1c(-c2nonc2N)nc2c(C#CC(C)(C)O)ncc(OCCCCN)c21.O=C(O)C(F)(F)F.O=C(O)C(F)(F)F [GSK507274], Cc1occc1-c1ncc(OC[C@@H](N)Cc2c[nH]c3ccccc23)cc1-c1ccc2[nH]nc(C)c2c1.O=C(O)C(F)(F)F [GSK682037] is lower in “%Inh” value: 40% for the first, 10% for the second.

Compared with O=C(NC1CCN(c2ccnc(Nc3ccc(F)cc3)n2)C1)c1cc2ccccc2s1 (stereo not shown) [GSK1379716], O=C(Nc1ccccc1F)NC1CCN(c2ccnc(Nc3ccc(F)cc3)n2)CC1 [GSK1379800] is lower in “%Inh” value: 18% for the first, 0% for the second.

Compared with COc1cc2c(cc1OCCN1CCNCC1)ncc1c3ccc(C#N)cc3[nH]c21, COc1cc(Nc2ncc3c(C)nc(-c4cc5ccccc5[nH]4)n3n2)cc(OC)c1OC [GW869516] is lower in “%Inh” value: 38% for the first, 17% for the second.

Compared with O=C(Nc1cccc(-c2nn3ccccc3c2-c2ccnc(Nc3cccc(C(F)(F)F)c3)n2)c1)c1c(F)cccc1F [GSK292658], CN(c1ccc(NC(=O)Nc2cc(C(F)(F)F)ccc2F)cc1)c1ccnc(Nc2ccc(S(N)(=O)=O)cc2)n1 [GW809893] is lower in “%Inh” value: 49% for the first, 3% for the second.

First: Cc1cccc(NC(=O)Nc2ccc(Oc3ncnc4ccn(C)c34)cc2)c1
Second: COc1ccc(Nc2nccc(N3CCC(NC(=O)Nc4cccc(OC)c4)C3)n2)cc1 (stereo not shown) [GSK1379742]
The “%Inh” value of the first is higher: 45% for the first, 0% for the second.

First: Cl.c1ccc(-c2ccc3c(Nc4ccc5[nH]ccc5c4)ccnc3c2)nc1 [GW440138]
Second: c1ccc(-c2n[nH]cc2Nc2ccnc3ccccc23)nc1 [GW694077]
The “%Inh” value of the first is lower: 0% for the first, 23% for the second.

Going from CN1CCN(CCCNc2nccc(-c3c(-c4ccc(F)cc4)nn4cc(C(F)(F)F)ccc34)n2)CC1 [GW621581] to CSc1cccc2c(-c3ccncn3)c(-c3ccc(F)cc3)nn12 [GW514786], the “%Inh” value rises from 0% to 5%.

Compared with Cc1cccc(Nc2nc(N[C@H]3CCNC3)ncc2C(N)=O)c1.Cl [GSK2197149], CC(=O)Nc1nc2cnc(Nc3cc(NC(=O)c4cccc(C5(C#N)CC5)c4Cl)ccc3C)nc2s1 is higher in “%Inh” value: 16% for the first, 23% for the second.

Compared with CCc1ccc(-c2ccc3c(c2)-c2c(cnn2C)S(=O)(=O)N3C)cc1, COc1ccc(-c2coc3ccc(-c4nnc(SCc5ccc(OC)c(C(F)(F)F)c5)o4)cc23)cc1 is higher in “%Inh” value: 0% for the first, 38% for the second.

Going from Cc1ccc(S(=O)(=O)Nc2ccc(Nc3nccc(Nc4cccc5[nH]ncc45)n3)cc2)cc1 [GSK581271] to COc1ccc(Nc2nccc(NCCNC(=O)c3cc4ccccc4s3)n2)cc1 [GSK1379896], the “%Inh” value falls from 12% to 10%.

Compared with CN1CCN(Cc2cccc(-c3ccc4c(Nc5ccc(Oc6ccccc6)cc5)ccnc4c3)c2)CC1 [GW578342], COc1ccc(CNC(=O)NC2CCN(c3ccnc(Nc4ccc(F)cc4)n3)CC2)cc1 [GSK1379788] is lower in “%Inh” value: 13% for the first, 0% for the second.

First: O=C(Nc1n[nH]c2cc(-c3ccoc3)ccc12)C1CC1 [SB-738481]
Second: O=C(Nc1n[nH]c2nc(-c3ccc(O)cc3)ccc12)C1CC1 [SB-710363]
The “%Inh” value of the first is higher: 2% for the first, 0% for the second.

First: Nc1ncnc2c1nc(-c1ccccc1)n2-c1ccccc1 [SKF-97293]
Second: Nc1n[nH]c2cnc(-c3ccccc3)cc12 [SB-642124]
The “%Inh” value of the first is lower: 0% for the first, 13% for the second.

With Cn1cc(-c2[nH]c3cc(NC(=O)[C@H](N)C4CCCCC4)cc4c3c2C=NNC4=O)cn1 the “%Inh” value was 46%.
